# Reference: PubChem BioAssay AID1850 (Southern Research Specialized Biocontainment Screening …, 2009)
# Among all 310,000 compounds or so, about 1,000 (0.32%) were called active. Not all results are given here. Entries with a potency or affinity are not part of this list. A number with no mark means an inactive call. No rule for the calls is given here.
# Test: Inhibition of PhoP regulon, Salmonella typhi GFP reporter cells, confirmation, 4 h (AID 1850);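 also: 0% = induced wells with vehicle and 100% = uninduced wells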
# Conditions: Salmonella Typhi PhoP-promoter GFP reporter, fluorescence, at 50 µM, active compounds read high
row,SMILES,inhibition [%]
1,COc1ccc(CCC(=O)NCCS(=O)(=O)N2CCN(c3ccc(F)cc3)CC2)cc1,3.06
2,O=C(c1ccccc1)N1N=C(C(F)(F)F)CC1(O)c1ccc(F)cc1 (stereo unspecified),-5.13
3,CCOC(=O)c1ccc(S(=O)(=O)N2CCN(C(=O)CSc3nc4ccccc4o3)CC2)cc1,1.15
4,CC(=O)c1c(C(C)=O)c(C)n(NC(=O)c2ccc(Cl)cc2)c1C,2.98
5,CN(C)C1=NCC(CSC(=N)N)S1 (stereo unspecified),-1.53
6,CCOc1ccc(N2CC(C(=O)Nc3ccc4c(c3)OCO4)CC2=O)cc1 (stereo unspecified),2.26
7,Cc1ccc(C(=O)Nc2nnc(S(=O)(=O)N3CCC(C)CC3)s2)cc1,4.17
8,O=C(COC(=O)c1ccc(Cl)c(S(=O)(=O)N2CCCC2)c1)NC1CCCCC1,5.96
9,Cc1c2ccccc2nc2ccccc12,-14.3
10,CCOc1ccc(Nc2cc(C)c3ccccc3n2)cc1,10.8
11,CCOc1ccc(Nc2nc3ccccc3c(=O)s2)cc1,10.5
12,COc1c2ccccc2c(OC)c2ccccc12,-8.01
13,CCOC(=O)C(Cc1ccccc1)NC(=O)CNC(=O)CNC(=O)OCc1ccccc1 (stereo unspecified),4.1
14,CC1CCCCN1C(=O)COC(=O)c1cc([N+](=O)[O-])ccc1N (stereo unspecified),0.19
15,COCCN(C(=O)COC(=O)CC1CCCCC1)c1c(N)n(Cc2ccccc2)c(=O)[nH]c1=O,-6.56
16,COc1ccc(/C=C(\NC(=O)c2ccco2)C(=O)NCCc2nc3ccccc3[nH]2)cc1,4.61
17,Cc1cc(N(CCCl)CCCl)ccc1/C=N/N=C(\N)c1cnccn1,1.24
18,CC(C)(C)c1ccc(C(=O)NCC(=O)OCC(=O)Nc2nc(-c3ccc(F)cc3)cs2)cc1,6.97
19,Cc1ccc(C)c2[nH]c(=O)c(CN(CC3CCCO3)S(=O)(=O)c3ccc4c(c3)OCCO4)cc12 (stereo unspecified),-7.59
20,CCN(CC)CCN1C(=O)c2cccc3cc(N)cc(c23)C1=O,6.76
21,NC(=O)CN1CCN(CCN2C(=O)c3cccc4cccc(c34)C2=O)CC1,10.1
22,COCCCNCCCOc1ccc(C(C)(C)c2ccccc2)cc1,0.01
23,Cc1ccc(OCCCCCCN2CCNCC2)cc1,11.8
24,CC(C)(c1ccccc1)c1ccc(OCCN2CCOCC2)cc1,-18

row,SMILES,inhibition [%]
1,COCCNCCCOc1ccc(C(C)(C)c2ccccc2)cc1,3.55
2,CC1CCN(CCCCOc2ccc(C(C)(C)C)cc2)CC1,-0.73
3,CC(C)(C)c1ccc(OCCCN2CCCC2)cc1,-5.11
4,Cn1c(SCC(=O)Nc2ccc3c(c2)OCCO3)nnc1-c1ccccn1,-2.36
5,COCCNc1c([N+](=O)[O-])c(=O)n(-c2ccccc2)c2ccccc12,-1
6,Cn1c(N)c(N2CCN(c3ccccc3)CC2)c(=O)[nH]c1=O,-2.5
7,O=C(COC(=O)CCC(=O)c1ccc(F)cc1)NCc1ccco1,11.3
8,COC(=O)c1sc2ccccc2c1NC(=O)c1ccc(S(=O)(=O)N2CCCCC2)cc1,10.9
9,CN(CCOc1ccc(Cl)cc1)C(=O)C1CCN(C(=O)c2ccc(Cl)cc2)CC1,-3.38
10,CC(C)C(=O)NC(c1cccs1)c1cc([N+](=O)[O-])c2cccnc2c1O (stereo unspecified),-8.78
11,CCCC(=O)NC(c1cccs1)c1cc([N+](=O)[O-])c2cccnc2c1O (stereo unspecified),-5.59
12,CCCC(=O)NC(c1ccco1)c1cc(Cl)c2cccnc2c1O (stereo unspecified),-13.5
13,CC(=O)NC(c1ccccc1)c1cc([N+](=O)[O-])c2cccnc2c1O (stereo unspecified),0.16
14,COc1ccc(S(=O)(=O)N2CCOCC2)cc1N=Nc1sc(N)nc1-c1ccccc1,0.93
15,CCCCCOC(=O)CC(C(=O)OCCCCC)N1CCCCC1 (stereo unspecified),1.36
16,CCCCCCCCOC(=O)C[N+](C)(C)C/C=C(/C)Cl,-1.52
17,CCCCCCCCCCOC(=O)C[N+](C)(C)C/C=C(/C)Cl,-3.67
18,CCCCOC(=O)C1CCCC(C(=O)OCCCC)N1 (stereo unspecified),2.58
19,CC12CN3CCN(CC(C3)/C1=N/NC(=O)Nc1ccccc1)C2,3.04
20,CCOc1ccc(NC(=O)CN(C)C(=O)c2cn3ccccc3n2)cc1OCC,-2.5
21,O=C(c1ccc(F)cc1)C1CCN(C(=S)Nc2ccc(F)cc2)CC1,1.13
22,C/C(=N\NC(=O)c1nnn(-c2nonc2N)c1-c1ccc2c(c1)OCO2)c1ccccc1,-37.7
23,CC1CN(CCOc2ccc(Cl)cc2Cl)CC(C)O1 (stereo unspecified),10.8
24,CC1CC(C)CN(CCOc2cccc(Cl)c2Cl)C1 (stereo unspecified),-0.58

row,SMILES,inhibition [%]
1,CC1CC(C)CN(S(=O)(=O)N2CCCC(C(=O)NCCc3ccccc3)C2)C1 (stereo unspecified),6.06
2,NS(=O)(=O)c1ccc(CCNC(=O)c2cc([N+](=O)[O-])ccc2N2CCCCC2)cc1,7.9
3,O=C(CCc1ccc(S(=O)(=O)N2CCOCC2)cc1)N1CCN(Cc2ccc3c(c2)OCO3)CC1,-0.09
4,CCN1CCN(CCNC(=O)c2ccc3c(c2)N(Cc2ccc(F)cc2)C(=O)c2ccccc2S3=O)CC1 (stereo unspecified),-3.27
5,CCN1CCN(CCNC(=O)c2ccc(/C=C3/Sc4ccccc4N(Cc4cccc(Cl)c4)C3=O)cc2)CC1,47.7
6,Cc1ccc(C(=O)Nc2cccc(C(=O)NC3CCCCC3)c2)cc1,7.56
7,CCOC(=O)c1c(C)c(-c2ccccc2)n(CC(=O)N2CCN(C)CC2)c1C,-2.34
8,O=C1Nc2ccccc2C1=Nc1cccc([N+](=O)[O-])c1,6.17
9,O=C1Nc2ccccc2Nc2ccc([N+](=O)[O-])cc21,-12.2
10,COc1ccccc1OCc1ccc(C(=O)NCc2ccco2)o1,-2.77
11,O=C(N/N=C/c1ccccc1O)c1cccc2ccccc12,3.31
12,COc1ccc(C(=O)N/N=C/c2c[nH]c3ccccc23)cc1,4.58
13,COc1ccc2cc(C(=O)N/N=C/c3sc4ccccc4c3O)ccc2c1,-4.14
14,O=C(N/N=C/c1sc2ccccc2c1O)c1ccccc1,-3.49
15,Cc1ccc(CN2CCCN(Cc3ccc(F)cc3Cl)S2(=O)=O)cc1,0.28
16,O=C(O)C1CC(O)CN1c1nc(Cl)ccc1[N+](=O)[O-] (stereo unspecified),4.36
17,O=C1CC2(CCCC2)Oc2ccccc21,9.18
18,CC(C)(C)c1cc(NCCCn2ccnc2)n2ncc(-c3ccccc3)c2n1,12.3
19,CC(C)Nc1cc(C(C)(C)C)nc2c(-c3ccccc3)cnn12,0.99
20,CC(C)(C)c1cc(NCCCn2ccnc2)n2ncc(-c3ccc(Cl)cc3)c2n1,-8.35
21,CC(C)(C)c1cc(NCc2ccccn2)n2ncc(-c3ccc(Cl)cc3)c2n1,-9.09
22,COC(=O)[C@@H](NC(=O)N1CCC(Cc2ccccc2)CC1)C(C)C,-13.1
23,CC(C)C(C(=O)NCC1CCCO1)N(C(=O)CNS(=O)(=O)c1ccc(F)cc1)C1CCCCC1 (stereo unspecified),-5.01
24,CC1(C)N=C(N)NC(Nc2ccccc2)=N1,3.29

row,SMILES,inhibition [%]
1,Cc1cccc(NC2=NC(C)(C)N=C(N)N2)c1,-5.24
2,Cc1ccccc1NC1=NC(C)(C)N=C(N)N1,2.17
3,Cc1cccc(C)c1NC1=NC(C)(C)N=C(N)N1,-2.14
4,CCCCC(=O)N/N=C/c1ccc(N2CCOCC2)c([N+](=O)[O-])c1,5.66
5,O=C(c1cc(Cl)cc(Cl)c1)N1CCN(c2cc(C(F)(F)F)nc3ccccc23)CC1,0.46
6,CN1N=C(C(C)(C)C)CC1=O,-12.7
7,OCCC1CN(Cc2nc3ccccc3[nH]2)CCN1C1CCCC1 (stereo unspecified),3.25
8,COc1cc(C(=O)O/N=C2/C=C(C)C(=O)C=C2C)cc(OC)c1OC,-6.02
9,COc1cc(C(=O)ON=C2C=C(C)C(=O)C(C)=C2)cc(OC)c1OC,-6.42
10,CCc1ccccc1N(CC(=O)N1CCCC1)S(C)(=O)=O,6.01
11,Cc1c2c(nc3ccccc13)CC(C)(C)CC2=O,-15.3
12,CCNc1c2c(nc3ccccc13)CC(C)(C)CC2=O,-3.19
13,CCC(=NCc1cccnc1)c1c(O)n(-c2ccc(C)cc2)c(=O)[nH]c1=O,-4.52
14,O=C(COc1ccc2c3c(c(=O)oc2c1)CCC3)N[C@@H](CSCc1ccccc1)C(=O)O,11.7
15,N#C/C(=C\c1cc(O)c(O)c(O)c1)C(N)=O,5.26
16,CCOC(=O)c1ccc(CNCc2ccccc2)cc1,-2.61
17,CCOC(=O)c1ccc(CNCc2ccc(C)cc2)cc1,-2.32
18,Cc1noc(C)c1COc1ccc(C(=O)N2CCN(S(=O)(=O)c3ccc(Cl)cc3)CC2)cc1,-8.91
19,CSc1ccccc1NC(=O)CN(C)C(=O)CCc1c[nH]c2ccccc12,2.89
20,CC(C)(C)c1ccc(OCCON2C(=O)CCC2=O)c(Cl)c1,10.3
21,CNCCCOc1ccc(Cl)cc1C(C)(C)C,18.7
22,CCCCNC(=O)c1cccc(NC(=O)C(=O)c2ccccc2NC(C)=O)c1,0.04
23,Cc1ccc(-c2csc(N=C(N)N)n2)cc1,3.62
24,COc1ccc(-c2csc(N=C(N)N)n2)cc1,4.34
